Source: PubChem
Hits are enriched below; roughly 27% of the tested compounds scored in any of these assays.
Cav32 inh = Cav3.2 calcium influx blockers – cell-based, Fluo-4 calcium fluorescence, FDSS, MLSMR library, primary screen; hit rate 4% among 100,000; AID 449739, 2010; B-score at 10 µM; Voltage-dependent T-type calcium channel subunit alpha-1H (Homo sapiens), O95180; Cav3.2-expressing cells; stronger effect = lower value;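 active = single-dose well whose peak fluorescence ratio is a statistical outlier from its plate by either plate-standardised score or position-corrected B-score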
CYP2C9 activ = human CYP2C9 activators, primary screen, biochemical, luminescence | Cytochrome P450 2C9 (Homo sapiens), P11712 | recombinant CYP2C9, luciferin-H conversion; stronger effect = higher value; factor 1 = untreated enzyme, 0 = blocked | activation factor at 5 µM | hit rate 1.4% among 96,000 | AID 1024, 2008;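 active = activation factor of 2 or more for CYP2C9 at a 5 µM dose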
CYP2C9 inh = blockers of cytochrome P450 2C9 activity – biochemical, luminescence, ADME assay, primary screen; P11712; CYP2C9 Supersomes, luciferin-H conversion; inhibition, % at 5 µM; hit rate 20% among 96,000;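 active = blocking of liver enzyme CYP2C9 beyond about 50% at 5 µM, limit read from the data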
CYP2C19 inh = blockers of cytochrome P450 2C19 activity – biochemical, luminescence, ADME assay, primary screen. CYP2C19 Supersomes, luciferin-H EGE luminescence, 30 min. P33261. inhibition, % at 5 µM. hit rate 21% among 96,000;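 active = CYP2C19 inhibition above a set limit at 5 µM in the primary screen, cut at about 50% in these data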
Pyk2 oligo antag = antagonists of Pyk2 self-association, primary screen, Q293 cells, FERM NanoBiT luminescence, HTS. stronger effect = lower value. z-score (the deposit names both 25 µM and 10 µM). hit rate 0.83% among 99,000. AID 1347419, 2020;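 active = Z-score of -3 or lower, scaled per plate to the spread of control and sample wells; inactive = z-score above -3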;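 also: negative z-score means lost luminescence so less FERM oligomerization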
Target sequence (Q14289 whole entry, looked up): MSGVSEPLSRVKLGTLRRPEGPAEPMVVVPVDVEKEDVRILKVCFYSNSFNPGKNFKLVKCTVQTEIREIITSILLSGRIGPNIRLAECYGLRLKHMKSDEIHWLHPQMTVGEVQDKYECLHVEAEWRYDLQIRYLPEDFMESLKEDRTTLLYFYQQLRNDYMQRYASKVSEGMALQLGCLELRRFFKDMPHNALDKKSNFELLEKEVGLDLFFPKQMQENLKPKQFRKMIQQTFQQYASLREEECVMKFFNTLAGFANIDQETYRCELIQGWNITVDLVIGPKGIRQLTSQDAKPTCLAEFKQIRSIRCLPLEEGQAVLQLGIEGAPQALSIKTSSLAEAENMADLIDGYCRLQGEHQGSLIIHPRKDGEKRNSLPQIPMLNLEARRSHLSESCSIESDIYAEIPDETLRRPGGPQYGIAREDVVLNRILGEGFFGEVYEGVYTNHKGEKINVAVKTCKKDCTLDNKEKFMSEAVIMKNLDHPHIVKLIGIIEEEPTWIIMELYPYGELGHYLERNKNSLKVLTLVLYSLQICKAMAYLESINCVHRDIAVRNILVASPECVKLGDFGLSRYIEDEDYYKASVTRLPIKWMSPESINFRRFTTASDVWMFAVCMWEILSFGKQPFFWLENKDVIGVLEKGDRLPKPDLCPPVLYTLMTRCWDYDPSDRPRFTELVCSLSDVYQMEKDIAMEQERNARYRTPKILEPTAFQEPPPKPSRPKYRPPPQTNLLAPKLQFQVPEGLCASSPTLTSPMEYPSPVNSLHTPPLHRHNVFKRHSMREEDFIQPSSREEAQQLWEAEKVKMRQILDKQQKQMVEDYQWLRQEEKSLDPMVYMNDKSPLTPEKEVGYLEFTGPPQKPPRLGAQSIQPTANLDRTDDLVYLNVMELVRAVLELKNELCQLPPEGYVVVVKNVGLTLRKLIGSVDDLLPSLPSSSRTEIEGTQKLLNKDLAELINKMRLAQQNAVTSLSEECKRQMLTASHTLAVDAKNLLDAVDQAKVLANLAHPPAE
CYP2C19 act = human CYP2C19 activators, primary screen, biochemical, luminescence; Cytochrome P450 2C19 (Homo sapiens), P33261; recombinant CYP2C19, luciferin-H EGE luminescence; stronger effect = higher value; 0 = fully inhibited enzyme, 1 = untreated enzyme; activation factor at 5 µM; 96,000 tested, under 10 active; AID 1025, 2008;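 active = activation factor of at least 2 at 5 µM in the primary screen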
Large screens that a line does not name were inactive.

CCCCCCNC(=O)C(C#N)c1nc2ccccc2nc1N1CCCC1 (stereo unspecified)	Cav32 inh -7.1
CN1CCc2c(sc3nc(SCC(N)=O)n(-c4ccccc4)c(=O)c23)C1	CYP2C19 inh 69
CC1CCCC(NC(=O)c2ccc3c(c2)N(Cc2ccccc2)C(=O)CS3=O)C1C (stereo unspecified)	CYP2C9 inh 76 (no result: Pyk2 oligo antag)
Cc1cc2c(nc1C)CCCN2C[C@@H](C)O/N=C1/[C@H]2CCn3c(=O)n(-c4ccccc4)c(=O)n3[C@H]2[C@H](O)[C@@H]2O[C@H]12	none (no result: CYP2C9 activ, CYP2C9 inh, CYP2C19 inh, Pyk2 oligo antag, CYP2C19 act)
CCc1c(C(=O)Nc2ccc(S(=O)(=O)N3CCOCC3)cc2)csc1C	none
Nc1nonc1-c1nc2ccccc2n1CC(=O)N1CCN(c2ccc(F)cc2)CC1	none
CN1CCN(C(c2ccc(F)cc2)c2nnnn2Cc2cccs2)CC1 (stereo unspecified)	none
CC1Cc2ccccc2N1C(=O)CCS(=O)(=O)c1cccs1 (stereo unspecified)	CYP2C19 inh 51.6
C=CCn1c(CNC(=O)c2cccs2)nnc1SCC(=O)Nc1ccc(C(=O)O)cc1	none
CC(NC(=O)CCCN1C(=O)c2ccccc2C1=O)c1ccc2c(c1)CCCC2 (stereo unspecified)	Cav32 inh -4.2, CYP2C9 inh 89.7, CYP2C19 inh 82.9
COc1ccc2nc(NC(=O)CSc3nnc(N)s3)sc2c1	none (no result: Cav32 inh, CYP2C9 activ, CYP2C9 inh, CYP2C19 inh, CYP2C19 act)
Cc1cc(C)c(C)c(OCCCCn2cnc3ccccc3c2=O)c1	none
O=C(CSc1nc2c(c(=O)n1-c1ccc(F)cc1)SCC2)Nc1ccc2c(c1)OCO2	none (no result: CYP2C9 activ, CYP2C9 inh, CYP2C19 inh, CYP2C19 act)
O=S(=O)(Nc1ccc(N2CCCCC2)cc1)c1cccs1	CYP2C9 inh 100.4, CYP2C19 inh 98.2
Cc1onc(-c2c(F)cccc2Cl)c1C(=O)N1C=CC(C(F)(F)F)=NCC1	none
FC(F)(F)c1cccc(OCCN2CCN(Cc3ccccc3)CC2)c1	none (no result: Cav32 inh, CYP2C9 activ, CYP2C9 inh, CYP2C19 inh, CYP2C19 act)
CC(=O)c1cccc(NC(=O)C2CC(c3ccc(F)cc3)=NO2)c1 (stereo unspecified)	CYP2C19 inh 68
Cc1ccc(C(=O)C2C(c3ccc(-c4ccccc4[N+](=O)[O-])o3)NC(=O)NC2(O)C(F)(F)F)cc1 (stereo unspecified)	Cav32 inh -7.1 (no result: CYP2C9 activ, CYP2C9 inh, CYP2C19 inh, CYP2C19 act)
O=C(COc1ccc(Cl)cc1)N1CCN(c2ncccn2)CC1	CYP2C9 inh 54, CYP2C19 inh 67
CCCCCC#CCC#CCC#CCC#CCCCC(=O)O	none (no result: CYP2C9 activ, CYP2C9 inh, CYP2C19 inh, Pyk2 oligo antag, CYP2C19 act)
Cc1ccc(N=Nc2c(N)[nH]n3c(=O)cc(-c4ccccc4)nc23)cc1	Cav32 inh -7.5
CCOC(=O)CNC1CC(=O)N(c2cccc(Cl)c2)C1=O (stereo unspecified)	none
CCOC(=O)c1cc(Br)c(=O)n2ccccc12	none (no result: Cav32 inh)
Cc1cccc(C)c1NC(=O)CSc1nnc(Cn2nnc(-c3ccccc3)n2)n1-c1ccccc1	Cav32 inh -6.19, CYP2C9 inh 92.2, CYP2C19 inh 74.5
O=C(NC1CCS(=O)(=O)C1)C12CC3CC(CC(C3)C1)C2 (stereo unspecified)	none
Cc1ccc(/C=N\Nc2cn[nH]c(=O)c2Cl)cc1	Cav32 inh -5.3
Cn1cccc1Cc1nnc(SCC(=O)N2CCOCC2)n1-c1ccc(F)cc1	none (no result: Pyk2 oligo antag)
CCOC(=O)C(CSCC(=O)c1ccc(Br)cc1)NC(=O)OC(C)(C)C (stereo unspecified)	CYP2C9 inh 81.9, CYP2C19 inh 93.4 (no result: Pyk2 oligo antag)
CCOC(=O)CSc1nc2ccsc2c(=O)n1C1CCN(C(=O)OCC)CC1	CYP2C9 inh 62
CN(C)CCOc1nc(-c2ccccc2)nc2c1oc1ccccc12	none
O=C(CCSc1nc(-c2ccco2)cc(C(F)(F)F)n1)N1CCCc2ccccc21	Cav32 inh -3.6, CYP2C9 inh 92, CYP2C19 inh 96
CCn1c(SCC(=O)Nc2nc(C)cs2)nnc1-c1ccco1	none
COC(=O)CN(c1cc(OC)ccc1OC)S(=O)(=O)c1ccc(OC)c(OC)c1	CYP2C9 inh 63, CYP2C19 inh 95
O=C1c2cccc(Cl)c2C(=O)c2c1cccc2N1CCCC1	none (no result: CYP2C9 activ, CYP2C9 inh, CYP2C19 inh, CYP2C19 act)
Cc1ccc2c(c1)-c1ccccc1S(=O)(=O)N2	none
CCc1c(C)nc2cc(-c3ccc(OC)c(OC)c3)nn2c1NCC1CC1	none (no result: Cav32 inh)
COc1cc(NS(=O)(=O)c2ccc(Br)cc2)c(OC)cc1NC(=O)c1ccco1	CYP2C9 inh 100, CYP2C19 inh 98
Cc1cc(C(=O)OCC(=O)N2CCN(C(=O)c3ccco3)CC2)c(C)n1-c1ccc(F)cc1	none
COC(=O)c1c(NC(C)=O)sc2c1CCCC2	none
O=S(=O)(NCc1csc(-c2cccnc2)n1)c1ccc(Cl)s1	CYP2C9 inh 62.4, CYP2C19 inh 75.9 (no result: Pyk2 oligo antag)
Cc1ccc(S(=O)(=O)NCCSCc2ccccc2)cc1	none (no result: Cav32 inh, CYP2C9 activ, CYP2C9 inh, CYP2C19 inh, CYP2C19 act)
CSc1cccc(NC(=O)C2CCCN(S(=O)(=O)c3cnc[nH]3)C2)c1 (stereo unspecified)	CYP2C9 inh 93, CYP2C19 inh 98 (no result: Pyk2 oligo antag)
COc1cccc(C2=Nn3c(nnc3-c3ccccc3O)SC2)c1	CYP2C9 inh 69.1
CCCSc1nnc(Cn2c(=O)sc3ccccc32)n1-c1ccccc1	CYP2C9 inh 67.9, CYP2C19 inh 82.5 (no result: Pyk2 oligo antag)
O=C(CC1CCCCC1)N1CCCC(c2nc(-c3ccc(S(=O)(=O)N4CCCC4)cc3)no2)C1 (stereo unspecified)	CYP2C9 inh 60
N#Cc1nc(-c2ccco2)oc1N1CCN(c2ccccc2)CC1	none
COc1cc2[nH]c(=S)n(NC(=O)CC(C)C)c(=O)c2cc1OC	none
COC(=O)Cc1cnc(NC(=O)C2C3CCC(C3)C2C(=O)O)s1 (stereo unspecified)	none
Cc1oc2c(c1C(=O)Nc1cccc3ccccc13)CCCC2	CYP2C9 inh 81, CYP2C19 inh 85
COc1cc(NC(=O)CSc2nc3ccccc3cc2Cc2ccccc2)cc(OC)c1	CYP2C9 inh 64, CYP2C19 inh 83
O=C(NNc1ccc([N+](=O)[O-])cc1)C12CC3CC(CC(C3)C1)C2	none
CC(=O)c1cccc(NC(=O)C2CCN(S(C)(=O)=O)CC2)c1	none
CSc1nc(Cl)cc(N(CCO)CCO)n1	none
Cc1cc2cc(CN(C(=O)C3CC3)C3CCCC3)c3nnnn3c2cc1C	Cav32 inh -4.86, CYP2C9 inh 71.6, CYP2C19 inh 95.6
Cc1ccc(OCc2nnc(SCC(=O)Nc3ccc4c(c3)OCCO4)n2Cc2ccco2)cc1	Cav32 inh -6, CYP2C9 inh 69
N#CC(C(=O)NCc1ccccc1)c1nc2ccccc2nc1N1CCCC1 (stereo unspecified)	Cav32 inh -6
COCCCNC(=O)C(C#N)c1nc2ccccc2nc1N1CCCC1 (stereo unspecified)	Cav32 inh -5.6 (no result: CYP2C9 activ, CYP2C9 inh, CYP2C19 inh, CYP2C19 act)
Cn1c(CCNC(=O)C(C)(C)C)nc2ccccc21	none
COc1cc(C(C)=O)ccc1OCC(=O)c1cc(C)n(C2CC2)c1C	CYP2C19 inh 58
COc1cc2c(C(=O)N3CCN(C)CC3)c(C)oc2cc1Br	none
